sEH act: increases human soluble epoxide hydrolase activity; P34913; purified human sEH enzymatic activity, activator screen; activation, % at 2 µM; 91,000 tested, 0.04% active; AID 717; in the data active = activation above about 37%
sEH inh: soluble epoxide hydrolase (human) inhibition; recombinant human sEH enzymatic activity assay; inhibition, % at 2 µM; 91,000 tested, 0.34% active; AID 707; in the data active = inhibition above about 80%
CYP2C19 inhib: human CYP2C19 inhibition. P33261. CYP2C19 Supersomes, luciferin-H EGE luminescence, 30 min. inhibition, % at 5 µM. 96,000 tested, 21% active. AID 778;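 active = CYP2C19 inhibition above a set limit at 5 µM in the primary screen, cut at about 50% in these data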;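 note: plate controls were negative control wells for no effect and 2.5 mM tranylcypromine positive control for full effect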
Target sequence (P33261 whole entry, looked up): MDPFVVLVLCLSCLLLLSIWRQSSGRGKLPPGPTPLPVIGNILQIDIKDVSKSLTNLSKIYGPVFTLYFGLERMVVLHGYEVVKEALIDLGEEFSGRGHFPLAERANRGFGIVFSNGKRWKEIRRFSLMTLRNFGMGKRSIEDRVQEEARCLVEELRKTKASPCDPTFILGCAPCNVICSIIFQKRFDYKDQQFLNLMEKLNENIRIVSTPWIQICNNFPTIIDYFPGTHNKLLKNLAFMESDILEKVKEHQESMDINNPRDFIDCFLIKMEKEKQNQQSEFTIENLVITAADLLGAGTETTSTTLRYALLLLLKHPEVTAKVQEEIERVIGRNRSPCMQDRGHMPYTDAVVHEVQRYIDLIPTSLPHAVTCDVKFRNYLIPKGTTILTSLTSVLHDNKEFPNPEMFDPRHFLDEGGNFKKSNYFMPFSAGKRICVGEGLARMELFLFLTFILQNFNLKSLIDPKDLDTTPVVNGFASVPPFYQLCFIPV
CYP2C19 activ: cytochrome P450 2C19 (human) activation; recombinant CYP2C19, luciferin-H EGE luminescence; active compounds read high; 0 = fully inhibited enzyme, 1 = untreated enzyme; activation factor at 5 µM; 96,000 tested, under 10 active; AID 1025;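 active = activation factor of at least 2 at 5 µM in the primary screen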;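 note: 0 = wells with 2.5 mM tranylcypromine and 1 = vehicle-only wells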
CYP2C9 act: increases human cytochrome P450 2C9 activity; P11712; recombinant CYP2C9, luciferin-H conversion, luminescence; active compounds read high; factor 1 = untreated enzyme, 0 = blocked; activation factor at 5 µM; 96,000 tested, 1.4% active; AID 1024;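 active = activation factor of 2 or more for CYP2C9 at a 5 µM dose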;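 note: 0 = sulfaphenazole-blocked wells and 1 = vehicle-only wells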
CYP2C9 inh: human CYP2C9 inhibition. CYP2C9 Supersomes, luciferin-H conversion, luminescence. AID 777. inhibition, % at 5 µM. P11712. 96,000 tested, 20% active;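 active = blocking of liver enzyme CYP2C9 beyond about 50% at 5 µM, limit read from the data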
* hit, by the source's call; . = no result shown. Compounds with a hit are over-represented: about 27% of the library has one in this group of screens.

SMILES	sEH act	sEH inh	CYP2C19 inhib	CYP2C19 activ	CYP2C9 act	CYP2C9 inh
CC(C)=CCSc1nnc([C@@H](NC(=O)OC(C)(C)C)C(C)C)o1	10	-12	55*	0.4	0.6	44
COC(=O)c1c(NC(=O)C2(C)Cc3ccccc3C(=O)O2)sc2c1CCCC2 (stereo not given)	14	-14	60*	0.4	0.4	56*
CCOc1ccc(CCNC(=O)c2cc3ccccn3n2)cc1OCC	10	-9	29	0.7	0.8	16
COc1cccc(NS(=O)(=O)c2ccc3c(c2)n(C)c(=O)c(=O)n3C)c1	-3	5	35	0.6	0.5	50
Cc1cc(-c2c(C)[nH]n(-c3ccccc3)c2=O)n(-c2ccccc2)n1	-2	2	1	1	0.2	81*
O=C1CNC(=O)N1Cc1ccc(Br)cc1	0	3	37	0.6	0.8	17
Nc1ccc(C(=O)Nc2ccco2)cc1	-8	10	.	.	.	.
CCN(C(=O)C1CCN(S(=O)(=O)c2cccc3nonc23)CC1)c1ccccc1	1	-2	18	0.8	0.7	26
Fc1ccccc1CSc1nnc(-c2cccs2)o1	13	-12	85*	0.1	0.2	80*
Clc1ccc(SCCn2cncn2)cc1	-14	15	35	0.7	0.7	31
COc1ccc2c3c(cccc13)N(C)N=C2C	11	-10	74*	0.3	0.4	63*
CCCCC(=O)Nc1cccc(-c2nnc(-c3ccccc3)o2)c1	2	0	52*	0.5	0.3	75*
COc1cccc(C2CC(=O)Nc3cc4c(cc32)OCCO4)c1OC(C)C (stereo not given)	.	.	49	0.5	0.4	63*
CCCCc1c(C)c(C#N)c2[nH]c3ccccc3n2c1=O	15	-15	-8	1.1	0.9	12
CCOc1ccc(Cn2c(=O)oc3ccc(C)cc32)cc1OC	-5	6	64*	0.4	0.6	39
O=C(Oc1ccc2[nH]cc(CCN3C(=O)c4ccccc4C3=O)c2c1)c1ccco1	-11	12	24	0.8	0.2	76*
COC(=O)Nc1ccc(S(=O)(=O)N2CCCc3ccccc32)cc1	.	.	-6	1.1	0.5	46
CCCC(=O)Nc1ccc(S(=O)(=O)N2CCCC2)cc1	-6	7	2	1	0.8	16
CC(C)CCN1C(=O)CCC1(C)C(=O)NC1CCCCCCC1 (stereo not given)	11	-12	27	0.7	0.9	13
COc1ccccc1-c1ccc(=O)n(CC(=O)NC(C)(C)C)n1	-7	5	-1	1	1.4	-43
O=C(c1ccccc1)c1coc2ccc(O)c(CN3CCOCC3)c12	-4	6	96*	0	0.4	56*
C=CCn1c(SCC(=O)c2ccc(O)c(O)c2)nnc1-c1ccccc1OC	5	-6	75*	0.3	1.4	-41
Cc1ccc(C(=O)N2CCOCC2)cc1Cl	2	-1	2	1	1.2	-16
COc1cccc(NC(=O)Cc2ccccc2)c1	-2	2	94*	0.1	0.7	31
Cc1nn(-c2ccccc2)c(Cl)c1C1C(C#N)=C(N)OC2=C1C(=O)CC(C)(C)C2 (stereo not given)	5	-2	39	0.6	0.3	69*
SMILES	sEH act	sEH inh	CYP2C19 inhib	CYP2C19 activ	CYP2C9 act	CYP2C9 inh
CC1(C)CN2C(=S)N(c3ccccc3)C(c3ccccc3)N2C1 (stereo not given)	-6	6	67*	0.3	0.3	66*
Cc1cc(C)c(C#N)c(SCC(=O)OC2CCCCC2)n1	.	.	66*	0.3	0.4	60*
CSCC[C@H](NC(=O)OC(C)(C)C)c1nnc(SCC(=O)N(C)C)o1	12	-14	3	1	1.1	-8
CCCCN1C2CCCC1CC(NC(=O)c1ccc(OC)c(OC)c1)C2 (stereo not given)	-4	5	1	1	0.9	9
O=C(Nc1ccc2c(c1)OCCO2)C1CCN(S(=O)(=O)c2cccs2)CC1	-48	48	67*	0.3	0.4	58*
Cc1cccc(N2CCN(C(=O)Cn3ccc4ccccc4c3=O)CC2)c1C	5	-2	4	1	1.2	-16

Source: PubChem BioAssay (several laboratories)
